# Source: PubChem BioAssay (EPA / NIEHS)
# Inconclusive results are not listed. Activity calls are given as the source filed them. How the source made its calls: active means hit-call score of the fitted dose curve at least 0.9, where 1 is the maximum; inconclusive means response in the unintended direction; inactive means score below 0.9.
# Target: human Caspase 5 (CASP5), CASP5 (gene 838) (UniProt P51878)
# Assay: NVS_ENZ_hCASP5: NovaScreen (NVS) Enzymatic Assay for human Caspase 5 (CASP5) (AID 2283137)
# Experimental: NVS_ENZ_hCASP5 is a biochemical, single-readout assay that uses extracted gene-proteins from E. coli in a cell-free assay. Measurements were taken 2 hours after chemical dosing in a 96-well plate.NVS_ENZ_hCASP5 is one of one assay component(s) measured or calculated from the NVS_ENZ_hCASP5 assay. It is designed to make measurements of enzyme activity, a form of enzyme reporter, as detected with fluorescence intensity signals by Fluorescence technology.Data from the assay component NVS_ENZ_hCASP5 was analyzed into 1 assay endpoint. This assay endpoint, NVS_ENZ_hCASP5, was analyzed in the positive analysis fitting direction relative to DMSO as the negative control and baseline of activity. Using a type of enzyme reporter, loss-of-signal activity can be used to understand changes in the enzymatic activity as they relate to the gene CASP5. Furthermore, this assay endpoint can be referred to as a primary readout, because this assay has produced multiple assay endpoints where this one serves a enzymatic activity function. To generalize the intended target to other relatable targets, this assay endpoint is annotated to the protease intended target family, where the subfamily is cysteine protease.
# Binding assays used specific radioligands (tritiated, iodinated) with non-radioactive competitive displacement ligands in agonist or antagonist protocols (as indicated) and various reference compounds and inhibitors to titrate specific binding to receptors and transporters. Most enzyme assays (CYPs, kinases, phosphatases, proteases, HDACs) used recombinant protein and specific substrates (fluorescence mostly, some colorimetric and radioactive) and inhibitors, followed by a biochemical separation of substrate and product. All assays for the biochemical HTS were initially run in duplicate at a single concentration (10 uM for CYP450 assays and 25 uM for all others). Assay-chemical combinations meeting a pre-defined threshold (e.g., 30% inhibition and other criteria defined below) were then run in singleton concentration-response format with maximum concentration of 20 uM for CYPs and 50 uM for all others. Each assay was run with positive and negative controls, and concurrent controls on every plate. The follow-up (secondary) screen tested active chemical-pairs in concentration series, as well as a few additional assays not tested in the primary screen, some selected negative inactives, and several cases re-run in the concentration series for confirmatory purposes.
# Sequence of human Caspase 5 (CASP5), CASP5 (gene 838) (P51878 whole entry, looked up): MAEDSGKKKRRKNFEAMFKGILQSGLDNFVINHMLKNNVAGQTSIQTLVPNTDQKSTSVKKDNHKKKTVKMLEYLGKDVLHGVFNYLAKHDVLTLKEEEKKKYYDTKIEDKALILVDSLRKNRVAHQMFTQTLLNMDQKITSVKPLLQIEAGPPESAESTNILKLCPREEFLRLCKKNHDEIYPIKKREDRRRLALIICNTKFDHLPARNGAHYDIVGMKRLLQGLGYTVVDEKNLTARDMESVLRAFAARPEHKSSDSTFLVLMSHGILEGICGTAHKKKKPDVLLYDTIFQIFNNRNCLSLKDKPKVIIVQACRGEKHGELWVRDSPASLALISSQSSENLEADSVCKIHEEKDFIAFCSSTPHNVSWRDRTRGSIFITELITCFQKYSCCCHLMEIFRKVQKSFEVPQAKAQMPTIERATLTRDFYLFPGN
Structure (SMILES),AC50,outcome
CCCCC(CC)COC(=O)CC(C(=O)OCC(CC)CCCC)S(=O)(=O)O (stereo not given),15.2 µM (active),–
COc1cc(-c2nc(NC(=O)c3cc4cc(C)cc(C)c4n3CC(=O)O)sc2CCC2CCCCC2)c(OC)cc1Cl,0.91 µM (active),–
COc1cc(S(=O)(=O)O)c(C)cc1N=Nc1c(O)ccc2cc(S(=O)(=O)O)ccc12,19.9 µM (active),–
CCCCCCCCCCCCCCCCCC(=O)O,0.719 µM (active),–
Cc1c(C(=O)O)c(O)cc2c1C(=O)c1c(O)c([C@@H]3O[C@H](CO)[C@@H](O)[C@H](O)[C@H]3O)c(O)c(O)c1C2=O,–,inactive
CC1(C)CC(N=C=O)CC(C)(CN=C=O)C1 (stereo not given),–,inactive
CCc1c(C(=O)NN2CCCCC2)nn(-c2ccc(Cl)cc2Cl)c1-c1ccc(Br)cc1,–,inactive
CC1=C(/C=C/C(C)=C/C=C/C(C)=C/CO)C(C)(C)CCC1,39.9 µM (active),–
COc1ccc(C)cc1N,–,inactive
Cc1ccc2ncccc2c1,–,inactive
